Results filed as inconclusive are left out. Active and inactive are the calls of the source. Unless noted, calls follow the shape of the dose curve; as a rule, active = well fitted curve in the direction sought with a large enough effect in the repeat runs; inconclusive = weak or mixed curves; inactive = no such curve, though single readings can be large; an effect the other way counts as inactive or inconclusive.
Columns and labels:
[1] = qHTS assay to identify small molecule antagonists of the glucocorticoid receptor (GR) signaling pathway - cell viability counter screen (AID 720693); also: nearly all actives have a fitted effect of over 55% in size
[2] = qHTS assay for identifying genotoxic compounds that show differential cytotoxicity against isogenic chicken DT40 cell lines with known DNA damage response pathways - wild type cell line (AID 743012); also: nearly all actives have a fitted effect of over 60% in size; also: potency is read from the fitted curve at half-maximal effect
Outline: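 CellTiter-Glo luminescence readout of viability in wild type DT40 cells after 40 h compound exposure at 37 C/5% CO2; 300 cells/well; reagent incubated 30 min at room temperature before reading.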

[3] = qHTS assay for identifying genotoxic compounds that show differential cytotoxicity against isogenic chicken DT40 cell lines with known DNA damage response pathways - Rev3 mutant cell line (AID 743014); also: nearly all actives have a fitted effect of over 55% in size; also: potency is read from the fitted curve at half-maximal effect
[4] = qHTS assay for identifying genotoxic compounds that show differential cytotoxicity against isogenic chicken DT40 cell lines with known DNA damage response pathways - Rad54/Ku70 mutant cell line (AID 743015); also: nearly all actives have a fitted effect of over 60% in size; also: potency is read from the fitted curve at half-maximal effect
[5] = qHTS assay to identify small molecule antagonists of the androgen receptor (AR) signaling pathway - cell viability counter screen (AID 743033; also: nearly all actives have a fitted effect of over 45% in size)
[6] = qHTS assay to identify small molecule antagonists of the androgen receptor (AR) signaling pathway using the MDA cell line - cell viability counter screen (AID 743041; also: nearly all actives have a fitted effect of over 45% in size)
Outline: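 Cytotoxicity counter screen: MDA-kb2 AR-luc cells, compound + R1881, 16 h, 37C, 0% CO2; CellTiter-Fluor added at 15.5 h, fluorescence read after 30 min.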

[7] = qHTS assay to identify small molecule antagonists of the thyroid receptor (TR) signaling pathway - cell viability counter screen (AID 743064); also: nearly all actives have a fitted effect of over 50% in size
Outline: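 Compounds were tested on GH3.TRE-Luc cells in the presence of T3 at 1 nM final. Following 23.5 h at 37 °C, cell viability was quantified by CellTiter-Fluor.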

[8] = qHTS assay to identify small molecule antagonists of the thyroid receptor (TR) signaling pathway (AID 743065); also: series mostly up to about 70 µM; nearly all actives have a fitted effect of over 55% in size
Outline: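 GH3.TRE-Luc rat pituitary cells (two TREs driving luciferase) were dosed with compound, then stimulated with 1 nM T3 (final) for 23.5 h at 37 C. ONE-Glo luminescence was the read-out, with CellTiter-Fluor fluorescence as the cytotoxicity counter-screen.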

[9] = test system: thyroid hormone receptor (rat, GH3 cells); assay: qHTS assay to identify small molecule agonists of the thyroid receptor (TR) signaling pathway (AID 743066; calls by dose curve)
[10] = target: Estrogen receptor (Homo sapiens) (UniProt P03372); assay: qHTS assay to identify small molecule antagonists of the estrogen receptor alpha (ER-alpha) signaling pathway (AID 743069; active = well fitted curve in the direction sought with a large enough effect in the signal ratio in the repeat runs, not every such curve was filed as active; the % refers to the signal ratio)
Outline: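 Beta-lactamase FRET fluorescence is read after 2 hr at room temperature with LiveBLAzer B/G substrate. Before that, ER-alpha-bla HEK293 cells sit 4 hr after plating, then receive compound plus 17beta-estradiol and incubate 18 hr at 37C.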

[11] = qHTS assay to identify small molecule antagonists of the estrogen receptor alpha (ER-alpha) signaling pathway - cell viability counter screen (AID 743074; calls by dose curve;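 also: HEK293 cells carrying ER-alpha-UAS-bla reporter stimulated with 17beta-estradiol; nearly all actives have a fitted effect of over 45% in size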)
[12] = target: Estrogen receptor (Homo sapiens) (UniProt P03372); assay: qHTS assay to identify small molecule agonists of the estrogen receptor alpha (ER-alpha) signaling pathway (AID 743075; calls by dose curve;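 also: HEK293 GripTite cells with ER-alpha and UAS-driven beta-lactamase reporter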)
[13] = target: Estrogen receptor (Homo sapiens) (UniProt P03372); assay: qHTS assay to identify small molecule agonists of the estrogen receptor alpha (ER-alpha) signaling pathway using the BG1 cell line (AID 743079); also: nearly all actives have a fitted effect of over 20% in size
[14] = qHTS assay to identify small molecule antagonists of the estrogen receptor alpha (ER-alpha) signaling pathway using the BG1 cell line (AID 743080; calls by dose curve;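 also: BG1 cells stimulated with 17beta-estradiol alongside compound; series mostly up to about 70 µM; nearly all actives have a fitted effect of over 25% in size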)
Outline: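 Seeding, 24 h rest, compound transfer from DMSO, 17beta-estradiol addition, 21.5 h incubation, CellTiter-Fluor (30 min, 37 C), then ONE-Glo (30 min, room temperature): this sequence was run on BG1-Luc-4E2 reporter cells.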

[15] = qHTS assay to identify small molecule antagonists of the estrogen receptor alpha (ER-alpha) signaling pathway using the BG1 cell line - cell viability counter screen (AID 743081);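 also: compound given together with 17beta-estradiol as the ER stimulus; series mostly up to about 70 µM; nearly all actives have a fitted effect of over 45% in size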
Aromatase (Homo sapiens) = Aromatase (Homo sapiens) (UniProt P11511); assay: qHTS assay to identify aromatase inhibitors (AID 743083); also: series mostly up to about 70 µM; nearly all actives have a fitted effect of over 55% in size
[16] = qHTS assay to identify aromatase inhibitors - cell viability counter screen (AID 743084)
[17] = target: Androgen receptor (Homo sapiens) (UniProt P10275); assay: qHTS assay to identify small molecule agonists of the androgen receptor (AR) signaling pathway (AID 743036; active = well fitted activation curve with a large enough effect in the signal ratio in the repeat runs, with a control signal flat, not every such curve was filed as active; the % refers to the signal ratio)
Outline: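 Beta-lactamase under UAS control, stably integrated in HEK293 GripTite cells, reports receptor activation. After 16 h compound treatment, cells received FRET substrate for 2 h at room temperature before fluorescence reading.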

[18] = target: Androgen receptor (Homo sapiens) (UniProt P10275); assay: qHTS assay to identify small molecule antagonists of the androgen receptor (AR) signaling pathway using the MDA cell line (AID 743042; also: nearly all actives have a fitted effect of over 55% in size)
Outline: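 MDA-kb2 breast carcinoma cells carrying MMTV-luciferase (AR/GR responsive) were co-treated with compounds and the agonist R1881 for 16 h at 37C. Inhibition read as ONE-Glo luminescence; CellTiter-Fluor fluorescence measured in parallel for cytotoxicity.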

[19] = target: Androgen receptor (Homo sapiens) (UniProt P10275); assay: qHTS assay to identify small molecule antagonists of the androgen receptor (AR) signaling pathway (AID 743035; active = well fitted inhibition curve with a large enough effect in the signal ratio in the repeat runs, not every such curve was filed as active; the % refers to the signal ratio)
Outline: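 AR-bla HEK293 reporter cells; 4 h settle at 37C/5% CO2; compound + R1881 agonist, 16 h at 37C; LiveBLAzer B/G FRET substrate 2 h RT; fluorescence intensity read. qHTS format.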

Measured: Potency

Chain of Aromatase (Homo sapiens) (P11511 whole entry, looked up): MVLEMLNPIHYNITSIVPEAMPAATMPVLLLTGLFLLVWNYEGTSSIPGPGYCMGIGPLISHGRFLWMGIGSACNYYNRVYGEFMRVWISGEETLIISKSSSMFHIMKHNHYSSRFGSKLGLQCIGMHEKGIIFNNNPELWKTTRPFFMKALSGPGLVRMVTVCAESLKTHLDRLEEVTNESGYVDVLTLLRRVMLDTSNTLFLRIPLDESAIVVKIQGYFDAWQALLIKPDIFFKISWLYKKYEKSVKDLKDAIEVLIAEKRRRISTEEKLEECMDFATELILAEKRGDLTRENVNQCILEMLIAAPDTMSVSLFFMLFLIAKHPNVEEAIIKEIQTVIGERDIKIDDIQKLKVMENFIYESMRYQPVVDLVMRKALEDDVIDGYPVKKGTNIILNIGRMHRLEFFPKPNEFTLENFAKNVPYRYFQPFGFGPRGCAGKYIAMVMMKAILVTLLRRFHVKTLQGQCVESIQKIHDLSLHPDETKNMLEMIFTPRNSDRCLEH
Chain of Estrogen receptor (Homo sapiens) (P03372 whole entry, looked up): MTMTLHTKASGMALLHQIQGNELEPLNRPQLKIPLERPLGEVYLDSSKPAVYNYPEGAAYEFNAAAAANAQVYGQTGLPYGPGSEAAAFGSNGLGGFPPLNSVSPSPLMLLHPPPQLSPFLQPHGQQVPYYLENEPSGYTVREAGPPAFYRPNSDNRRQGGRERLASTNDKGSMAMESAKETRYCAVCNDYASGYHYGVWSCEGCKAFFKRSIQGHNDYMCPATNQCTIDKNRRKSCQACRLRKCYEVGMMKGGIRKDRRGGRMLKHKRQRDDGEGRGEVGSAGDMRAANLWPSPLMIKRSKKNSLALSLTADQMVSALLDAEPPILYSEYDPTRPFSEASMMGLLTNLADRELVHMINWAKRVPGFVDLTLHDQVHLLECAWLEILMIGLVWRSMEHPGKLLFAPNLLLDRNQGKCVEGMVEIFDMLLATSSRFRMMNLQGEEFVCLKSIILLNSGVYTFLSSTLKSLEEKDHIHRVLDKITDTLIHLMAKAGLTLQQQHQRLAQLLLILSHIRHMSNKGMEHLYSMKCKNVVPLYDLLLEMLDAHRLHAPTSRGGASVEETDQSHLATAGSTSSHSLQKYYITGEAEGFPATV
Chain of Androgen receptor (Homo sapiens) (P10275 whole entry, looked up): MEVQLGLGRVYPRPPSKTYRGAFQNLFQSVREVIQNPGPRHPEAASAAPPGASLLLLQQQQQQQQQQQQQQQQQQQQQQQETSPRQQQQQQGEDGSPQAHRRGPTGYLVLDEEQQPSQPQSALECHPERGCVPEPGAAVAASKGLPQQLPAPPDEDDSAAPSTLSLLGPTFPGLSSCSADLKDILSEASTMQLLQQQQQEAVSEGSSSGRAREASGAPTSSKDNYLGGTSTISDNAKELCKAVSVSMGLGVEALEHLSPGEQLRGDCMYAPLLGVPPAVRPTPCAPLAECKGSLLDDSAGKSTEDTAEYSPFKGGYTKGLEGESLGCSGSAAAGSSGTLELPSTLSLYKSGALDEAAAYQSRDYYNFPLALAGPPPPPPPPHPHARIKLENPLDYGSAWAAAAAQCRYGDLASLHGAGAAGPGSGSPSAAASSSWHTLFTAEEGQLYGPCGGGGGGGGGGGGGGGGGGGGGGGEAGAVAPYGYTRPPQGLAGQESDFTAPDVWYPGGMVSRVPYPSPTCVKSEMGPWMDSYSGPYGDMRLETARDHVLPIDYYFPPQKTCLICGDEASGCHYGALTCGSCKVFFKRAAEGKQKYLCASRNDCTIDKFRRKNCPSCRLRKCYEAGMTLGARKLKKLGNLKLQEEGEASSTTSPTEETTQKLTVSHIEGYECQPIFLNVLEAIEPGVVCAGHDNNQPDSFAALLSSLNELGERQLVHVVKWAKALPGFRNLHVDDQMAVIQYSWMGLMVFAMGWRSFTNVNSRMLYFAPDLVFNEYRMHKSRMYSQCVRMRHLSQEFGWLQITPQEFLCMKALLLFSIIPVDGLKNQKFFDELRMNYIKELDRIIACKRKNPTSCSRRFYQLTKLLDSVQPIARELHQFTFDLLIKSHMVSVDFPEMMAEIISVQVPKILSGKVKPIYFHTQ

Cc1cccc(C(=O)O)c1[N+](=O)[O-]
not listed: [17] | [18] | [19]
inactive: all other assays above

OCCCCCCCl
not listed: [8] | [13] | [17] | [18] | [19]
inactive: all other assays above

CC(C)CCO
not listed: [17] | [18] | [19]
inactive: all other assays above

CCOC(=O)CCc1ccccc1
not listed: [10] | [12] | [13] | [14] | [17] | [18] | [19]
inactive: all other assays above

CN(C)CCOCCN(C)CCO
not listed: [17] | [18] | [19]
inactive: all other assays above

CC(C)CCC(=O)CCC(C)C
active: [2] 68.6 µM | [3] 68.6 µM | [4] 61.1 µM
not listed: [11] | [17] | [18] | [19]
inactive: all other assays above

Cc1nc([N+](=O)[O-])cn1-c1ccc([N+](=O)[O-])cc1
not listed: [14] | [17] | [18] | [19]
inactive: all other assays above

C=C(C)C(=O)OC1CC(C)CC(C)(C)C1 (configuration not stated)
not listed: [10] | [12] | [13] | [14] | [17] | [18] | [19]
inactive: all other assays above

O=P(O)(O)OCC(O)CO (configuration not stated)
not listed: [8] | [11] | [14] | [17] | [18] | [19]
inactive: all other assays above

C=CC(C)(O)CC/C=C(\C)CC (configuration not stated)
not listed: [17] | [18] | [19]
inactive: all other assays above

CCC1Nc2cc(Cl)c(S(N)(=O)=O)cc2S(=O)(=O)N1 (configuration not stated)
not listed: [10] | [12] | [13] | [14] | [15] | [17] | [18] | [19]
inactive: all other assays above

O=CN1CCOCC1
not listed: [14] | [19]
inactive: all other assays above

O=C(COCCOCCOCC(=O)Nc1c(I)cc(I)c(C(=O)O)c1I)Nc1c(I)cc(I)c(C(=O)O)c1I
not listed: [17] | [18] | [19]
inactive: all other assays above

O=C1OC(=O)c2ccccc21
not listed: [17] | [18] | [19]
inactive: all other assays above

Cc1ncc([N+](=O)[O-])n1CC(O)CCl (configuration not stated)
not listed: [10] | [12] | [13] | [14] | [17]
inactive: all other assays above

C=C[C@@H](C)CCC=C(C)C
not listed: [10] | [12] | [13] | [14] | [17] | [18] | [19]
inactive: all other assays above

Cc1ccccc1OCC1CO1 (configuration not stated)
not listed: [4] | [8] | [17] | [18] | [19]
inactive: all other assays above

CC(=O)Nc1ccc(C)cc1
not listed: [4] | [13] | [17] | [18] | [19]
inactive: all other assays above
